Among the data in PubChem BioAssay (NCI) are growth values, retold here.

Experiment in all cases: NCI-60 one-dose screen, 48 h (100 = growth as untreated, 0 = no growth, -100 = all killed)
Holding throughout (conditions): 10 µM

Test [1] deals with NCI-H23 lung.
Test [2] has as its system NCI-H226 lung.
For test [3], the system named is NCI-H322M lung.
In test [4] the test system is HOP-62 NSCLC.
Test [5] has as its system NCI-H460 lung.
The subject of test [6] is HOP-92 NSCLC.
The subject of test [7] is NCI-H522 lung.
The test system of test [8] is A549/ATCC NSCLC.
The subject of test [9] is 786-0 renal.
Test [10] deals with COLO 205 colon.

About 83,000 compounds went through this panel and 20% of them were active in at least one assay; those are over-represented in the sample as a whole.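 Values shown are percent growth following 48 h exposure of cells in 96-well plates to a single concentration of compound; below 10 was considered active.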 Values without a mark were called inactive. Active and inactive are the calls of the source.

On to `O=c1cc(CSc2nnc(-c3ccccc3)n2-c2ccc(F)cc2)c2ccc3ccccc3c2o1`, for which the growth in test [1] is 83.6%; in test [2], 81.4%; in test [3], 91.8%; in test [4], 92.8%; in test [5], 100%; in test [6] it was 83.5%. The growth in test [7] was 74.1%; in test [8] it was 99.2%; in test [9] it was 102%; in test [10], 91.3%.

As for `COc1cc(Cl)cc(-c2nn(-c3cccc(NC(=O)Nc4cccc(C(F)(F)F)c4)c3)cc2-c2ccncc2)c1`, the growth in [1] is -5.1% (active); in test [2], 3.94% (active); in test [3], 26.2%; in [4] it was 15.5%; in test [5], -6.11% (active); in test [6], -27.3% (active). In addition, the growth was -18.6% (active) in test [7], 8.08% (active) in test [8], 13.2% in test [9] and -31.2% (active) in test [10].

For the molecule `Nc1ccn([C@@H]2O[C@H](COP(=O)(O)O[C@@H]3C[C@H](n4cc(F)c(=O)[nH]c4=O)O[C@@H]3COP(=O)(O)O[C@@H]3C[C@H](n4cc(F)c(=O)[nH]c4=O)O[C@@H]3COP(=O)(O)O[C@@H]3C[C@H](n4cc(F)c(=O)[nH]c4=O)O[C@@H]3COP(=O)(O)O[C@@H]3C[C@H](n4cc(F)c(=O)[nH]c4=O)O[C@@H]3COP(=O)(O)O[C@@H]3C[C@H](n4cc(F)c(=O)[nH]c4=O)O[C@@H]3COP(=O)(O)O[C@@H]3C[C@H](n4cc(F)c(=O)[nH]c4=O)O[C@@H]3COP(=O)(O)O[C@@H]3C[C@H](n4cc(F)c(=O)[nH]c4=O)O[C@@H]3COP(=O)(O)O[C@@H]3C[C@H](n4cc(F)c(=O)[nH]c4=O)O[C@@H]3COP(=O)(O)O[C@@H]3C[C@H](n4cc(F)c(=O)[nH]c4=O)O[C@@H]3COP(=O)(O)O[C@@H]3C[C@H](n4cc(F)c(=O)[nH]c4=O)O[C@@H]3COP(=O)(O)OCCOCCOCCOCCOCCOCCO)[C@H](O)C2O)c(=O)n1` (stereo partly specified), the growth in test [1] is 33.2%; in test [2], 72.7%; in test [3], 83.5%; in test [4], 30%; in test [5], 6.31% (active); in [6] it was 71%. In addition, the growth in [7] is 45%; in [8] it was 11.7%; in test [9] it was 28.2%; in test [10], 36.9%.

With `CC(C)(C)CC(C)(C)c1ccc(O)c(Cc2ccc(Cl)cc2Cl)c1`, the growth in test [1] is -85.9% (active); in test [2] it was -83.8% (active); in test [3], -89.6% (active); in [4], -88.4% (active); in test [5] it was -68.1% (active); in test [6], -90.6% (active). In addition, the growth in [7] was -84.7% (active); in test [8] it was -88.5% (active); in [9] it was -92.8% (active); in test [10], -71.4% (active).

For the molecule `COc1ccc(-c2cc(=O)n(-c3nc4ccccc4[nH]3)[nH]2)cc1OC`, the growth in test [1] was 80.4%; in test [2], 85.1%; in test [3] it was 66.6%; in test [4] it was 71.6%; in test [5], 41.4%; in test [6] it was 17.4%. The growth in [7] is 49.2%; in test [8] it was 59%; in test [9], 83%; in test [10], 113%.

Take `Cn1cnc([N+](=O)[O-])c1/C=C1\Oc2ccc(Cl)cc2C1=O`: the growth in test [1] was 93.9%; in test [2], 94.8%; in test [3], 91%; in [4], 93.5%; in test [5], 99.4%; in test [6], 94%. Moreover, the growth is 52.8% in test [7], 98.4% in test [8], 91.9% in test [9] and 100% in [10].

As for `CCC(OC(=O)CC(C)C)c1ccccc1` (stereo unspecified), the growth in test [1] is 98.8%; in test [2] it was 89.4%; in test [3] it was 93.3%; in [4], 96.3%; in test [5] it was 105%; in test [6], 92.8%. Further, the growth in [7] is 71.8%; in [8], 80.6%; in test [9], 95.2%; in [10], 107%.

Turning to `CCc1nn2c(-c3ccccc3)c(-c3cc(OC)c(OC)c(OC)c3)nc2s1`, the growth in [1] is 98.3%; in test [2], 84.6%; in [3], 82.4%; in test [4], 98.7%; in test [5], 88.3%; in test [6] it was 49.8%. Moreover, the growth in test [7] is 70.9%; in [8], 92.1%; in test [9] it was 76.5%; in test [10], 84.9%.

For the molecule `N=C(N)c1ccc(-c2ccc(-c3ccccc3)s2)cc1F`, the growth is -65.9% (active) in [1]; -62.7% (active) in [2]; -88.5% (active) in test [3]; -83% (active) in test [4]; -79.5% (active) in test [5]; -83.7% (active) in test [6]. The growth in test [7] is -75.2% (active); in test [8] it was -74.2% (active); in test [9] it was -85% (active); in test [10] it was -78.1% (active).

Regarding `Cc1ccc(C2C=C(c3ccc(Cl)cc3)N=C3SC=CN32)c(Br)c1` (stereo unspecified), the growth in [1] was 85%; in test [2], 55.5%; in test [3], 85.5%; in test [4], 96.5%; in test [5] it was 84.4%; in test [6], 80.6%. For the same molecule, the growth in [7] was 80.7%; in test [8], 86.3%; in [9] it was 93.1%; in [10] it was 91.1%.

On to `CC(=O)CS(C)(=O)=O`, for which the growth in test [1] was 102%; in [2] it was 101%; in test [3] it was 113%; in [4], 106%; in test [5], 114%; in [6], 98.5%. The growth in test [7] is 93.7%; in test [8], 96.7%; in [9], 106%; in test [10], 106%.

For `COCc1cc2c(cc1Br)OCO2`, the growth in [1] is 96.7%; in [2], 95.5%; in test [3], 96.5%; in test [4] it was 87.3%; in [5], 106%; in test [6], 102%. Also, the growth in [7] is 88.6%; in test [8], 88.4%; in test [9], 102%; in [10] it was 102%.

Take `CC(C)c1ncc(CO)n1Cc1c(Cl)cccc1Cl`: the growth is 110% in [1]; 94.3% in [2]; 99.7% in [3]; 103% in test [4]; 103% in test [5]; 93.6% in test [6]. For the same molecule, the growth in test [7] was 94.4%; in [8], 102%; in [9], 104%; in [10] it was 89.6%.

`CC(C)/C(=N/O)c1ccccc1`: the growth is 103% in [1]; 104% in test [2]; 133% in [3]; 116% in test [4]; 120% in [5]; 91.3% in test [6]. For the same molecule, the growth in test [7] was 90.8%; in [8], 111%; in test [9], 88.2%; in [10], 115%.

Regarding `Nc1nc2c(ncn2C2OC3COP(=O)(O)OC4C(COP(=O)(O)OC2C3O)OC(n2cnc3c(N)ncnc32)C4O)c(=O)[nH]1` (stereo unspecified), the growth in [1] is 106%; in test [2], 75.6%; in [3], 105%; in [4], 94%; in test [5], 108%; in test [6], 109%. Moreover, the growth is 103% in test [7], 109% in test [8], 103% in test [9] and 98.1% in test [10].

For `CCc1ccc(-c2nnc(COc3ccc(-c4nc5ccc(C)cc5[nH]4)cc3OC)o2)cc1`, the growth in test [1] was 57.2%; in test [2] it was 48.6%; in test [3], 87.2%; in [4], 32.6%; in test [5] it was 63.5%; in test [6] it was 74.1%. In addition, the growth in test [7] was 71.3%; in test [8], 61.6%; in test [9], 21%; in test [10] it was 84.7%.

Regarding `Cn1c([N+](=O)[O-])cnc1/C=C1\Oc2ccc(Br)cc2C1=O`, the growth is -9.69% (active) in [1]; -38.1% (active) in test [2]; -10.5% (active) in test [3]; -23.7% (active) in test [4]; -35% (active) in test [5]; -32% (active) in [6]. Moreover, the growth in test [7] is -49.4% (active); in test [8] it was -24.8% (active); in test [9], -52.9% (active); in [10] it was -42.1% (active).

For the molecule `O=C(O)c1ccc(CNc2ccc(C(=O)CCl)cc2)cc1`, the growth was 116% in test [1]; 97.2% in [2]; 102% in [3]; 98.5% in [4]; 103% in [5]; 77.4% in test [6]. Further, the growth is -41.9% (active) in test [7], 94.9% in test [8], 109% in [9] and 97.3% in [10].

Consider `Cc1cc(C)c2c(Nc3ncnc4c3sc3nc(C)cc(C)c34)n[nH]c2n1`, for which the growth in test [1] was 98.6%; in test [2], 93.8%; in test [3], 111%; in test [4], 95%; in test [5] it was 104%; in test [6], 102%. Moreover, the growth in test [7] is 96.9%; in [8], 102%; in [9], 106%; in test [10], 109%.

For the molecule `Nc1nc(SCC#CCCl)c2[nH]cnc2n1`, the growth in [1] is 66.2%; in test [2], 65.1%; in test [3], 62.7%; in test [4], 94.2%; in [5], 29%; in test [6], 39.9%. Besides, the growth was 20.1% in test [7], 41.5% in test [9] and 47.7% in test [10].

Regarding `CCOC(=O)c1cc2c(n1Cc1cccc(OC)c1)-c1oncc1CC2`, the growth is 48.9% in [1]; 50% in test [2]; -0.987% (active) in test [3]; 37.8% in test [4]; 10% in test [5]; 30.5% in test [6]. Further, the growth in [7] was 13.7%; in [8] it was 42.6%; in test [9] it was 36.5%; in test [10] it was 9.01% (active).

For the molecule `Cc1cc(C#Cc2ccccc2)ccc1-n1c(/C=C/c2cc(O)ccc2O)nc2ccccc2c1=O`, the growth in [1] is -11.6% (active); in test [2], -41% (active); in [3], -19.5% (active); in [4], -33.1% (active); in test [5] it was -48.5% (active); in test [6] it was -17.9% (active). The growth in [7] was -74.6% (active); in test [9], 17.4%; in [10], -65.9% (active).

Consider `O=C(Nc1ccc(CN2CCOCC2)cc1)c1ccc(-c2cc(Cl)ccc2Cl)o1`, for which the growth is 82.7% in test [1]; 72.5% in test [2]; 51.4% in test [3]; 71.4% in [4]; 5.58% (active) in test [5]; 19.2% in test [6]. In addition, the growth is 66.7% in test [7], 63% in test [9] and -82.1% (active) in [10].

Turning to `COCCOC(=O)NC(=O)Nc1ccc(/C(=N/O)c2ccc(Cl)cc2)cc1`, the growth in test [1] was 29.2%; in test [2], 33.3%; in [3], 30.5%; in test [4] it was 19.2%; in test [5], 7.81% (active); in test [6], 44.6%. Besides, the growth in test [7] was -38.3% (active); in test [9], 22.3%; in test [10] it was -42.6% (active).

On to `CCN(Cc1ccccc1)C1CCN(Cc2cc(Br)ccc2O)CC1`, for which the growth was 41.3% in test [1]; 63.4% in test [2]; 88.8% in [3]; 58.1% in test [4]; 49.6% in [5]; 5.9% (active) in test [6]. Further, the growth in [7] was 61%; in test [8] it was 58.9%; in [9], 62.7%; in test [10], -20.6% (active).

For the molecule `COc1ccc(-c2nc3sc(-c4ccccc4)c(-c4ccccc4)n3c2/C=C/c2ccc(F)cc2)cc1`, the growth in [1] was 97%; in test [2], 107%; in test [3], 103%; in test [4], 95.9%; in test [5], 92.9%; in test [6], 94.5%. For the same molecule, the growth in test [7] is 106%; in test [8], 83.8%; in test [9], 100%; in [10], 99.6%.
